Among all 53,000 sequences or so, about 3,700 (7%) were called active. This is one part of a sample in which actives are shown more often than they occur. A number with no mark means an inactive call.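 The calls were made as follows: active = gene knockdowns whose robust z-score for IL-1 alpha signal is at least 2 or at most -2, so actives lie on both sides; inactive = the rest.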

For 68 sequences, z-score results are on record in PubChem BioAssay AID1508600 (Functional Genomics Laboratory (NCATS/FGL), 2020).

The nature of the test: Components of the Cytosolic LPS Sensing Pathway: Gene Identification via Genome-wide siRNA Screen.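 Also: robust z of the log signal after scaling to non-targeting control siRNA wells of the plate.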 As to conditions: RAW264.7 macrophages, IL-1a HTRF, actives lie on both sides, screened at 100 nM (by protocol), cells primed 5 h with Pam3CSK4 first. The procedure, abridged:
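Three distinct siRNAs per gene were tested singly at 100 nM in RAW264.7 macrophages. Following Pam3CSK4 priming and 24 hour LipidA transfection, IL-1a secretion was read by HTRF.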
Turning to GGAGUAUGAUAAUGAACCATT against Areg, the z-score was -0.0698.

Regarding GGGACUGAAAUCUAUUUUGTT against Zfp217, the z-score was 2.16 (active).

With GGACCAAGGAAUAUUUCCCTT against Serpinb9b, the z-score was -0.564.

As to GGCAGACAGAGGGUAAAAATT against Slc24a1, the z-score is -0.956.

As to GGAAUUCGUAAAGAUUGCATT against Esrp2, the z-score was -0.158.

Turning to GGGAAGAAAAUGAAAGGUUTT against Cdk5rap2, the z-score is -1.14.

For GCACUUACUCAUUAAUCACTT against Rnf20, the z-score was -2.56 (active).

Consider GGGCGAAGAUACAAGUGACTT against Tnp2, for which the z-score was -1.76.

As to GGUUCCUGGAUGGUUCCUATT against Vtcn1, the z-score is 1.45.

Take GCGUGGCUGUCAUGUAUUUTT against Olfr231: the z-score was 0.247.

On to CGCUGAAGUCUUUUCACAATT against Baiap2, for which the z-score is 0.286.

For GGUAUUUGUGCCAAUUGCCTT against Ccr6, the z-score is -0.302.

Turning to “GCUUGUUGCCUAGGACCUATT against Eif1ad”, the z-score was -1.14.

On to GCCUUACUACUACAACAACTT against Prpf40b, for which the z-score was 2.08 (active).

On to CGACCAGUCACAAUGGUUATT against Edil3, for which the z-score was 1.43.

For GCAUUCAUCAAAUUUACAGTT against Prrg4, the z-score was -0.67.

With CCACCACAGCUGAAGUCAGTT against Fen1, the z-score is -1.08.

GGAAAGUGCAUCAUAGACATT against Thrb: the z-score is 0.153.

On to GGAGUGUUACUAGAUGUCCTT against Spns3, for which the z-score was 0.394.

Turning to GGCCGAUUCCAUUGUACAGTT against Fam177a, the z-score is 3.54 (active).

Consider CCGACAAACGCAAGGUGAUTT against Rtl8c, for which the z-score was -0.382.

Turning to GCCUUAACCACAAUUAAAATT against Etfrf1, the z-score is -0.578.

For the sequence GCAACUGCCUAGGCUUGAUTT against Slc30a7, the z-score is 4.79 (active).

Turning to GGCUUUUGAGAUUGCUAAATT against Mfap3l, the z-score is -0.491.

Consider GCAGCAUCGCGUAGAAACATT against Gar1, for which the z-score was -0.566.

For the sequence GGGACAUUUCUAUUAGAAUTT against Snx24, the z-score is -0.95.

Take GGAGAUGGAUAAUUACGAGTT against Ift27: the z-score is 0.344.

Turning to GGCUGUCUUAUUAAAGCUATT against A730013G03Rik, the z-score was -2.19 (active).

In the case of “GGUGUGUUACUGAUGAUUCTT against Olfr669”, the z-score is -0.37.

Take GGUCUCAGUUGGAAUUAUUTT against Pds5a: the z-score was -0.806.

On to GCAGAGGGUUUUCCAAGCGTT against Ddx4, for which the z-score was -0.631.

As for GCCAUGUGCACUGAAUAUATT against Gfral, the z-score was -1.87.

Consider GCAAGCGAUGGCACAUAGATT against Ap1g2, for which the z-score was 1.03.

With CGCAGUGAGGAGUAUGAAGTT against Nin, the z-score is 3.53 (active).

For the sequence GGCCUACGAACAGGUCAUGTT against Foxa2, the z-score was 0.0835.

Turning to CGUCUGUCAGAAACUACACTT against Atrnl1, the z-score is 0.864.

In the case of GGAAAGCUUCAGAAUCUAATT against Bckdk, the z-score was -0.365.

With CCCGUAUGGAUGUGGUAACTT against Tmem239, the z-score is -1.39.

As to “GCAAUAACCCAAUUCCUGATT against Phex”, the z-score is 0.179.

GCCAAUGCAGGGUAAGUACTT against Tmtc2: the z-score is -2.83 (active).

In the case of GGUUCUAGGACCUAUUUUGTT against Cep57, the z-score is 1.87.

Take GCACCAUUUUGAUCGUCAUTT against Olfr519: the z-score is 0.341.

As for GCAGACAUUGCACAAACCCTT against Ankrd10, the z-score is 0.355.

On to GGUGGUCUCCUACAAUGCCTT against Olfr1451, for which the z-score was 2.3 (active).

Regarding GCAGAAGUGCUAUUCUUGUTT against Cnbp, the z-score was 0.108.

Consider GCCUAUCGUCCAGAUUAUCTT against Senp1, for which the z-score was 0.919.

GGAAAAGCAUUUUCAACGUTT against Lhfpl2: the z-score was -1.41.

Regarding GGCUGUAGUUGGCUAACACTT against Slc25a28, the z-score is -0.103.

With GGUUGUAGGAAGAAGAGAATT against Olfr957, the z-score is -0.798.

Regarding CCCUGCUGUCGUUUUGACUTT against Senp3, the z-score is -0.122.

Take GGCAGCAGAGAAGAAAGCCTT against Pld3: the z-score is -3.16 (active).

Take GGUGUUUUAAGAUUGAAUGTT against Ccn1: the z-score was 0.782.

Consider GGAGGAAUCAAAGGCUCCUTT against Slc39a5, for which the z-score was -0.319.

As for CCACUAAAAUCUUACUGGATT against Scn7a, the z-score was 0.671.

Regarding GGAGUUUCAAGAAAAAAGGTT against Map3k21, the z-score is 1.08.

As to GGAAAGAGGAAGAUAAAGUTT against 2310002L09Rik, the z-score is -1.17.

GGAACACUUUAAGACCAAATT against Fmnl1: the z-score is 0.482.

On to “GCUUGGUAGAGAUGUUAAATT against Ryr3”, for which the z-score was -0.119.

In the case of GGUCGUAAGACAGUUGUCCTT against 4932438H23Rik, the z-score is -0.715.

As to CGUGACCAUCAGGCUAAAGTT against Ecrg4, the z-score is 3.42 (active).

As to CCGGAGUAACUCUCUAACATT against Apbb3, the z-score was -0.291.

GGAUGAUCAUUCUAGCUGUTT against Hormad1: the z-score was 0.836.

Turning to GGAGAUCGAAAAGAAUUUCTT against Mx2, the z-score was 1.17.

For the sequence GCCUCAAAAUGGCGGAACUTT against Casp8, the z-score was -0.249.

For GGUGAAGCAGUUUGACUUCTT against Rbm18, the z-score was 0.0154.

Consider GCCAGUACGAAGUGAUCUGTT against Ackr4, for which the z-score was 2.8 (active).

Turning to GGAAGAAAUUCCUAAUGAATT against Igsf11, the z-score is -1.01.

For the sequence CCACCAAUGAUUUGAUGCATT against Gpr75, the z-score was -0.0162.
